# Measured values: PubChem BioAssay AID624483 (NMMLSC, 2012)
# The campaign covered roughly 360,000 compounds. About 11,000 (3.1%) were called active. Roughly 2% stayed inconclusive and do not appear here. What follows is part of a selection rich in actives, with near analogues and random picks from the rest. Unmarked numbers belong to inactive results. No stated cut-off is given here; in the data, active means fluorescence intensity above about 16000; inconclusive means no clear call, values can overlap the other calls; inactive means below that.
# Experiment: compound fluorescence in toxin protease inhibitor counterscreen, primary screen, artefact control for toxin protease inhibitor project, biochemical, multiplex microsphere, HTS (AID 624483)
# Settings: compound autofluorescence counterscreen, microsphere flow cytometry; stronger effect = higher value
row,SMILES,fluorescence intensity
1,CC1CN(C(=O)c2ccc([N+](=O)[O-])s2)CC(C)O1 (centres undefined),6540
2,Cc1onc(-c2c(F)cccc2Cl)c1C(=O)OCC(=O)N1C(C)CCCC1C (centres undefined),3180
3,COc1ccccc1CNC(=O)C1CCN(S(C)(=O)=O)CC1,8350
4,Cc1ccc(NC(=O)COc2ccc(/C=N\NC(=O)c3cccnc3)cc2)cc1C,4500
5,CCCCOC(=O)c1ccc(N2C(=O)CC(N3CCN(C/C=C/c4ccccc4)CC3)C2=O)cc1 (centres undefined),22500 (active)
6,CCN(CC)C(=O)CSc1nnc(-c2ccc(S(=O)(=O)NCc3ccccc3Cl)cc2)o1,16600 (active)
7,COc1cc(NC(=O)C2=CC(c3ccco3)=NS(=O)(=O)N2C)cc(OC)c1OC,4170
8,Brc1ccc(-c2noc(-c3ccccc3)n2)o1,4610
9,Cc1ccccc1C1=NC(C(F)(F)F)(C(F)(F)F)c2c(n(-c3ccc(F)cc3)c(=O)[nH]c2=O)N1,10500
10,COc1ccc(/C=N/n2nnnc2N)cc1OC,4170
11,CC1CCN(C(=O)c2ccc(S(=O)(=O)Cc3cc(F)ccc3F)c([N+](=O)[O-])c2)CC1,2510
12,Cc1nnc(SCc2ccc(C(=O)c3ccc(Cl)cc3)o2)n1-c1ccccc1,6940
13,O=C(COc1ncnc2ccccc12)NC(=O)NCc1ccccc1,16500 (active)
14,CC(=O)NS(=O)(=O)c1ccc(NC(=S)NC(=O)C(C)(C)C)cc1,24700 (active)
15,CCOC(=O)c1cc(NC(=O)c2cccnc2)ccn1,3490
16,N#C/C=C/N1CCN(Cc2ccc3c(c2)OCO3)CC1,3600
17,C=CCn1c(SCCOc2ccc(OC)cc2)nnc1C(NC(=O)c1ccc(OC)cc1)C(C)C (centres undefined),24400 (active)
18,COc1ccc(C)cc1NC(=O)NCc1ccccn1,2130
19,CCOc1cccc(=O)c2c(C)n(CC3CCCO3)c(C)c12 (centres undefined),22100 (active)
20,CC1(C)Cc2ccccc2-c2[nH]c(=S)[nH]c(=O)c21,4400
21,O=C(CCC1CCCN(Cc2ccc(O)c(Cl)c2)C1)NCc1ccccc1F (centres undefined),4480
22,CCc1nc2c(OCc3ccc(F)c(F)c3)cccn2c1N(C)C(=O)c1ccco1,3900
23,CNC(=S)NNC(=O)c1sccc1OCc1ccccc1,22300 (active)
24,O=C(NCC(F)(F)F)Nc1nnc(C(F)(F)F)s1,2520

row,SMILES,fluorescence intensity
1,CC1CCCN(S(=O)(=O)c2ccc(-c3ccc(=O)[nH]n3)o2)C1 (centres undefined),5950
2,CSc1nc(-c2ccco2)nn1C(=O)CCc1ccccc1,22700 (active)
3,CCOC1=C2[C@@H](CN(S(=O)(=O)c3ccc(C)cc3)[C@H]2c2ccccc2F)[C@H]2C(=O)N(Cc3ccccc3)C(=O)[C@H]2C1,4840
4,Cc1ccccc1CSc1nnc(-c2cccnc2)n1N,2660
5,COc1cccc(CNC(=O)C2CC(=O)N(C3CCCCCCC3)C2)c1 (centres undefined),5720
6,Clc1ccc(C2=CSC3=Nc4cccc5cccc(c45)N23)cc1,21800 (active)
7,Cc1cc(C)c(NC(=S)N2CCCC2C(=O)O)c(C)c1 (centres undefined),2490
8,CCOc1ccc(C(=O)COC(=O)c2ccc(-n3cnnn3)cc2)cc1,5640
9,COc1cccc(-c2cnc(C(O)c3ccccc3OC)[nH]2)c1 (centres undefined),4140
10,CN(C)/C=C(\C#N)C(=O)c1cccnc1Oc1ccc(F)cc1F,24800 (active)
11,Cc1ccc(C)c(NC(=S)NNC(=S)Nc2ccc(C(C)C)cc2)c1,3300
12,O=CN1CCN(C(=O)c2ccc3c(c2)OCO3)CC1,6220
13,CC1(C(=O)NCc2ccc3c(c2)OCO3)CCN1C(=O)Cc1cccs1 (centres undefined),3670
14,CN(Cc1ccccc1)c1nc2c(c(=O)[nH]c(=O)n2C)n1CCSc1nc2ccccc2[nH]1,3450
15,O=C(c1cccc(S(=O)(=O)N2CCOCC2)c1)N1CCOCC1,25300 (active)
16,CCOC(=O)c1c(C)[nH]c(C(=O)OCC(=O)N2CCCC2=O)c1C,6230
17,CSc1ccccc1C(=O)NCc1ccccc1,3280
18,CC(C)C[C@H]1CNC(=S)N1C[C@H]1CCCN1C[C@H](Cc1ccc(O)cc1)N1C[C@H](Cc2ccc(O)cc2)N(CC2CCCCC2)C1=S,6520
19,CC(=O)Nc1ccc(S(=O)(=O)NCCc2ccccc2)cc1,11200
20,O=C1NC[C@H](CCCCN2C[C@H](Cc3ccc(O)cc3)N(CC3CCCCC3)C(=O)C2=O)N(CCc2ccccc2)C1=O,4980
21,O=C(CN1CCN(c2ccc(F)cc2)CC1)Nc1cccc(C(F)(F)F)c1,2100
22,C=CCc1cccc2cc(C(=O)OCC)c(=O)oc12,2480
23,Cc1cc(C)n2nc(C(=O)N3CCN(Cc4ccc5c(c4)OCO5)CC3)nc2n1,4210
24,O=P(c1cccs1)(c1cccs1)c1cccs1,22500 (active)

row,SMILES,fluorescence intensity
1,COc1ccc(CC(=O)Nc2c(C(N)=O)oc3ccccc23)cc1,6330
2,COc1ccc(O)c(/C=N/N=C/c2cccc([N+](=O)[O-])c2)c1,3450
3,O=C(NCc1ccc2c(c1)OCO2)C1CCCN(S(=O)(=O)c2cccs2)C1 (centres undefined),5650
4,COc1ccc(C2=NOC(C(=O)NCc3ccco3)C2)cc1OC (centres undefined),21200 (active)
5,CC(=O)c1ccc(Nc2nc(C(N)c3ccccc3)cs2)cc1 (centres undefined),3990
6,Cc1nc2ccc(NC(=O)C(F)(F)F)cc2o1,21700 (active)
7,N#Cc1c(NCCO)ccc([N+](=O)[O-])c1NCCO,3950
8,CCS(=O)(=O)Nc1ccc(C2=NN(S(=O)(=O)c3ccc(F)cc3)C(c3ccco3)C2)cc1 (centres undefined),17100 (active)
9,COCCCn1cc(CN2CC(N(C)C)CS2(=O)=O)nn1 (centres undefined),4380
10,CSc1ccc(CN2CCC2(C)C(=O)NCc2ccccc2Br)cc1 (centres undefined),3880
11,CCCCCCOC(=O)NCC(O)c1ccccc1 (centres undefined),17600 (active)
12,CC(=O)N1CCN(CC(c2ccccc2)c2ccccc2)CC1,3040
13,CN(C)c1nc(N)nc(Cn2nnc(-c3ccc(C(F)(F)F)cc3)n2)n1,5180
14,CC1(C)CC(N(Cc2ccccc2)C(=O)Cc2ccccc2)CCO1 (centres undefined),4030
15,COc1ccc(CNc2nc(NCc3ccc(OC)cc3)c3ncn(C4CCCC4)c3n2)cc1,4490
16,O=S(=O)(NC1CCCCC1N1CCC(O)CC1)c1ccc(Cl)cc1 (centres undefined),38100 (active)
17,Cc1ccc(NS(=O)(=O)c2cc3c(cc2Br)NC(=O)CO3)cc1C,2960
18,C=CCn1c(=O)n(C)c2c(=O)n(C)c(=O)n(C)c21,3000
19,COc1ccc(NC(=O)COC(=O)C2COc3ccccc3O2)cc1 (centres undefined),3930
20,COC(=O)c1ccc2nc(-c3ccccc3)c(Cc3ccc(OC)cc3C)n2c1,7120
21,O=C(Nc1ccc(F)cc1)Nc1nnc([C@H]2C[C@H](O)[C@@H](CO)O2)s1,2870
22,Cc1cc(C)cc(NC(=O)CSCc2cnn(-c3ccccc3)c2-n2cccc2)c1,3720
23,Cc1ccc(-n2c(=O)c(C#N)cc3c(=O)n4ccccc4nc32)cc1C,24200 (active)
24,O=C(Nc1cccc2c1CCCC2)c1ccc(F)cc1,4040

row,SMILES,fluorescence intensity
1,COc1ccc(CCNC(=O)C2CCCN(S(=O)(=O)c3ccc(OC)cc3)C2)cc1 (centres undefined),5700
2,COc1ccc(NC(=O)C(Br)C(C)C)cc1 (centres undefined),3200
3,Cc1ccc(NC(=O)[C@H](Cc2ccccc2)NC(=O)CC[C@H]2O[C@@H](n3ccc(=O)[nH]c3=O)[C@H](O)[C@@H]2O)cc1C,5530
4,CCOC(=O)c1sc(NC(=O)c2sc(C)nc2C)nc1C,3060
5,CCN(CC(=O)NC(=O)NCc1ccccc1)Cc1nc2ccccc2c(=O)[nH]1,4790
6,COc1ccc(NC(=O)CCS(=O)(=O)c2cc3c(cc2Cl)NC(=O)CO3)cc1OC,4470
7,CCOC(=O)C1=C(CCc2ccccc2)NC(=O)NC1c1ccc2ccccc2c1 (centres undefined),3820
8,COc1ccc(/C=C/C(=O)Nc2c(C)nn(C)c2C)cc1COc1ccc(Br)cc1,8730
9,Cc1ccc(-c2nn(-c3ccccc3)cc2C(=O)NCCCN2CCCC2=O)cc1,4630
10,CCN1CCN(C2CCCCC2NS(=O)(=O)c2ccc(Cl)cc2)CC1 (centres undefined),5580
11,Nc1nc(SCCOc2ccccc2)n[nH]1,6950
12,O=C(O)CCC(=O)NCc1ccc(C(=O)O)cc1,3850
13,CCc1nc2ccc(C(=O)Nc3ccc(OC)c(OC)c3)cn2c1N(C)C(=O)c1cccc(OC)c1,3840
14,Cc1oc(-c2ccccc2F)nc1CS(=O)CC(=O)NCCN1CCCCC1C (centres undefined),5840
15,Cc1ccc2sc(N(CCN(C)C)C(=O)/C=C/c3cccs3)nc2c1C,4390
16,CC1=C(C(=O)N2CCOCC2)CC(CC(=O)NCc2cccs2)C(=O)N1CCCN1CCCC1=O (centres undefined),4160
17,COC(=O)c1ccc(C(=O)OC)c(NC(=S)N2CCN(c3cc(Cl)ccc3C)CC2)c1,2510
18,CC1CCC(NC(=O)c2ccc(N3CCCC3=O)cc2)CC1 (centres undefined),21800 (active)
19,Oc1ccc2ccc3cccc[n+]3c2c1,4220
20,C/C(=N\NC(=S)Nc1ccc(C)cc1)c1cc2ccccc2o1,4230
21,CCCn1nc(C(=O)N2CCCc3ccccc32)c2ccccc2c1=O,4370
22,CC(C)NC(=O)CSc1ccccc1C(=O)NCc1ccc2c(c1)OCO2,2170
